Compound activity: PubChem BioAssay, several laboratories
The list is not random: actives were taken first. Their share in the collection is about 3.5%.
Mtb FBA inh = inhibits M. tuberculosis FBA enzyme; P9WQA3; purified M. tuberculosis FBA, fluorescence read-out; inhibition, % at 1 µM; hit rate 2.3% among 360,000; AID 588726; in the data active = inhibition above about 27%;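 note: 0% = vehicle and 100% = reference inhibitor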
Rv3671c inh = inhibits the M. tuberculosis serine protease Rv3671c; inhibition, % at 5.96 µM; hit rate 0.048% among 320,000; AID 2606;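 note: extracellular domain of Rv3671c used as enzyme; 0% = enzyme with DMSO and 100% = no enzyme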
FadD28 FP inh = M. tuberculosis FadD28 bisubstrate binding inhibition; hit rate 0.22% among 360,000; FadD28 bisubstrate probe binding, fluorescence polarization; inhibition, % at 12.5 µM; in the data active = inhibition above about 8.5%, passing the limit was not always enough; inconclusive = no clear call, values can overlap the other calls
UGM FP inh = Mtb UDP-galactopyranose mutase inhibition; inhibition, % at 10 µM; hit rate 0.06% among 320,000; P9WIQ1; purified UGM, fluorescence polarization probe displacement; in the data active = inhibition above about 10%, passing the limit was not always enough; inconclusive = no clear call, values can overlap the other calls
Target sequence (P9WIQ1 whole entry, looked up): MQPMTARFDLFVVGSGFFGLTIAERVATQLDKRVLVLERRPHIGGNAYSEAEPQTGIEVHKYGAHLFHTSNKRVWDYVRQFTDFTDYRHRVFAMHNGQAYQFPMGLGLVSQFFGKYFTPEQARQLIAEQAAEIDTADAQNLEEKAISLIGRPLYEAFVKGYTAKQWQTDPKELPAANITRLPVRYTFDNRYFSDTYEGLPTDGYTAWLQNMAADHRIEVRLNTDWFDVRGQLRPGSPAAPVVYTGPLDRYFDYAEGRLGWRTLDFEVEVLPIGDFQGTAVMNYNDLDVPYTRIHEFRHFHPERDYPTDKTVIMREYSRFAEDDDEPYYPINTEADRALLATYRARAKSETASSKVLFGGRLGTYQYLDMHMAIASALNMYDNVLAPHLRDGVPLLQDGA
GDH-TPI counter = inhibits GDH-TPI coupling enzymes, artifact for Mtb FBA screen; GDH-TPI coupled enzyme counterscreen, NADH absorbance; hit rate 1.2% among 360,000; inhibition, % at 4.8 µM; in the data active = inhibition above about 30%;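 note: 0% = DMSO wells and 100% = wells lacking the enzyme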
Mtb hypoxia inh = inhibitors of hypoxia-regulated fluorescent reporter in Mycobacterium tuberculosis; M. tuberculosis hypoxia-regulated fluorescent reporter, fluorescence; fluorescence inhibition, % (test concentration not listed); hit rate 0.1% among 300,000; in the data active = fluorescence inhibition mostly above about 23%, no sharp cut-off; inactive = mostly below about 17%
Rv3671c cf = Rv3671c protease inhibition, confirmation. shares compounds with Rv3671c inh. inhibition, % at 5.96 µM. hit rate 40% among 140. AID 2761
Numbers without * were called inactive; ? = inconclusive; . = no result given; + = active, no number. Cut-off read from the data, not from the text of the source, unless noted: active = inhibition above about 38%; inactive = the rest.

SMILES	Mtb FBA inh	Rv3671c inh	FadD28 FP inh	UGM FP inh	GDH-TPI counter	Mtb hypoxia inh	Rv3671c cf
Cn1c(=O)cc2c3c(c(N4CCCCC4)ccc31)C(=O)c1ccccc1-2	-2.5	51.7*	32.1*	1.9	24.4	8.4	36.2
Cc1cc2ccccc2c(=O)n1CC(=O)NCc1ccco1	4.2	-6.4	2.0	1.4	6.3	1.2	.
O=C1c2ccccc2-c2onc3ccc(NCc4ccco4)c1c23	-4.5	106.5*	11.6*	12.2*	19.1	2.7	81.0*
CC(C)Cn1c(N)c(C(=O)COC(=O)c2ccc(O)cc2)c(=O)n(C)c1=O	2.2	60.1*	-3.5	-3.6	-0.6	-9.2	-12.6
CCN(CC)C(=S)SCC(=O)NC12CC3CC(CC(C3)C1)C2	-0.7	150.7*	-4.2	-0.9	12.9	3.9	-4.8
C/C(C=NNC(=O)Cn1cncn1)=C/c1ccc(C(C)C)cc1	.	.	.	.	.	16.4	.
CCn1c(N=Cc2ccccc2O)nc2ccccc21	.	.	.	.	.	1.1	.
Cc1ccc2nc(-c3ccccc3C)oc(=O)c2c1	-0.7	62.4*	-0.8	0.4	8.6	12.7	75.2*
CC(=O)OC1C(=O)[C@@]2(C)C(O)CC3OC[C@@]3(OC(C)=O)C2C(OC(=O)c2ccccc2)[C@]2(O)CC(OC(=O)C(O)C(NC(=O)c3ccccc3)c3ccccc3)C(C)=C1C2(C)C (some centres not stated)	.	.	.	.	.	-18.0	.
CCCN1CCCCC1C(=O)Nc1c(C)cccc1C (configuration not stated)	.	.	.	.	.	-0.6	.
CN(C(=O)CSC1=NCCS1)c1ccccc1	-1.2	-3.3	-0.2	-0.3	2.3	16.5	.
Cc1ccc2nc(NC(=O)CN3CCN(c4ccccn4)CC3)sc2c1	5.2	-4.3	0.4	0.3	3.9	1.2	.
CCCc1cc(=O)oc2cc(C)cc(OC(=O)c3ccco3)c12	-1.2	65.6*	-1.9	0.8	1.9	18.8	84.5*
CCOC(=O)C1CCCN(C(=O)C2c3ccccc3Oc3ccccc32)C1 (configuration not stated)	7.4	59.9*	10.1*	23.3*	9.8	-6.0	9.5
COc1cccc(NC(=S)Nc2cccc3ccccc23)c1	21.3	-9.5	-2.0	1.4	-1.7	-4.7	.
Cc1ccc(-c2ccccc2NC(=O)CS(=O)CC(=O)Nc2ccc(C)c(Cl)c2)o1 (configuration not stated)	-2.1	77.9*	-0.3	-5.1	-2.3	.	-7.0
CC(=O)c1ccc(S(=O)(=O)Nc2cccc(-c3ccc4nncn4n3)c2)cc1	1.1	56.0*	-4.3	-1.4	9.3	7.4	11.2
COc1ccc(OC)c(-c2c3cc(O)c(=O)cc-3oc3cc(O)c(O)cc23)c1	-7.7	62.7*	101.9*	5.3	12.6	.	76.3*
CCC(C)OC(=O)n1ccc(C(=O)Nc2nccs2)n1 (configuration not stated)	-0.3	54.9*	-0.9	-5.0	0.7	-0.5	49.4*
O=C(N=Nc1c(O)[nH]c2ccc(Br)cc12)c1ccccc1-n1cccc1	-2.3	-51.8	-1.9	-1.1	14.3	23.6	.
CCN(CC)C(=O)C1c2ccccc2Oc2ccccc21	3.1	73.5*	-1.2	46.7*	13.0	.	8.3
Cc1cnn(-c2cc(NN=Cc3ccccc3F)ncn2)c1	.	.	.	.	.	15.6	.
CCOP(=O)(OCC)C(=NOC(=O)c1ccc(Cl)cc1Cl)C(N)=O	.	.	.	.	.	3.6	.
O=C(N/N=C/c1c(O)ccc2ccccc12)Nc1ccccc1	.	40.3*	.	7.3	.	.	56.3*
N#CCC(=O)NN=Cc1ccc(N2N=C(c3ccccc3)CC2c2ccccc2)cc1 (configuration not stated)	.	.	.	.	.	4.6	.
SMILES	Mtb FBA inh	Rv3671c inh	FadD28 FP inh	UGM FP inh	GDH-TPI counter	Mtb hypoxia inh	Rv3671c cf
COc1cccc2c1C(=O)c1c(O)c3c(c(O)c1C2=O)C[C@](O)(C(C)=O)C[C@H]3O[C@@H]1C[C@@H](N)[C@@H](O)[C@@H](C)O1	-3.5	44.5*	62.0*	33.4*	2.4	.	35.0
Cc1ccc2nc(-c3cccs3)oc(=O)c2c1	-3.6	51.5*	-1.8	-1.2	4.9	17.2	62.9*
c1coc(-c2nnc(-c3ccc4c(c3)OCO4)o2)c1	.	.	.	.	.	9.4	.
C#CCn1cc(/C=N/Nc2nc3ccccc3[nH]2)c2ccccc21	3.7	61.6*	5.1	-2.6	11.4	.	63.7*
O=C(O)CCC(=NNC(=O)c1ccc(F)cc1)c1ccc(Br)cc1	.	.	.	.	.	-5.0	.
CCNc1ccc2noc3c2c1C(=O)c1ccccc1-3	-3.4	129.8*	52.0*	11.8*	1.5	4.6	126.0*
CCOc1ccc(-c2c(C(=O)NN=Cc3ccc(C)o3)nnn2-c2nonc2N)cc1	.	.	.	.	.	-2.5	.
CCN1C(=O)C(CC(=O)Nc2ccc(F)cc2)N(CCc2ccc(OC)cc2)C1=S (configuration not stated)	1.4	50.6*	-3.3	0.4	4.2	.	-11.7
Cc1nn(-c2ccc(Br)cc2)c(=O)c2ccccc12	0.4	71.2*	-2.5	3.3	-0.4	-4.9	-4.8
CCn1c(CSc2nnc(-c3cccnc3)n2-c2ccccc2C)nc2cc(C(=O)O)ccc21	.	48.5*	.	1.0	.	.	63.8*
COc1cc2cc(CN(CCCO)S(=O)(=O)c3ccccc3Cl)c(=O)[nH]c2cc1OC	18.6	0.6	-1.5	2.6	-2.6	5.3	.
COC(=O)Cc1[nH]nc2c1C(c1cc(OC)c(OC)c(OC)c1)C(C#N)=C(N)O2 (configuration not stated)	0.6	40.0*	-2.5	-2.4	5.3	5.8	-4.1
Cc1ccc2nc(SCC(=O)NN=Cc3ccc(C(=O)O)cc3)cc(C)c2c1	.	.	.	.	.	2.0	.
COc1ccc(N/C=C(\C(C)=O)c2ccc(OC)c(OC)c2)cc1OC	0.2	89.5*	-0.7	2.6	11.2	-3.5	-10.9
O=C(COc1ccc2c3c(c(=O)oc2c1)CCC3)NCC1CCC(C(=O)O)CC1 (configuration not stated)	16.2	-3.4	-0.5	-0.7	14.7	15.5	.
CCOc1ccc2[nH]c(C(=O)N/N=C/c3ccccc3OC)cc2c1	6.5	-32.9	-2.4	-0.6	22.4	.	.
CC1CN(C(C)CO)C(=O)c2cccc(NC(=O)c3ccncc3)c2OC1CN(C)Cc1ccc(Cl)c(Cl)c1 (configuration not stated)	.	.	.	.	.	-1.5	.
CCOC(=O)c1ccc(N)cc1	-0.9	0.2	-1.4	-0.4	-0.5	7.4	.
CC1C=C(C(=O)N2CCN(Cc3ccccc3)CC2)OC(OCc2ccc(CO)cc2)C1 (configuration not stated)	.	.	.	.	.	9.0	.
O=C1CCCC2=C1C(c1ccc(Cl)cc1)C1C(=O)c3ccccc3C1=N2 (configuration not stated)	1.6	39.8*	?	0.2	11.3	11.1	3.0
Cn1c(=O)c(NCCc2ccccc2)c2c3c(cccc31)C(=O)c1ccccc1-2	-7.2	+	93.0*	44.1*	11.2	-32.0	+
